Results filed as inconclusive are left out. Where a call stands in place of a potency, no number is given. Values without a mark were called inactive. Calls of active or inactive are those of the source. Unless noted, calls follow the shape of the dose curve; as a rule, active = well fitted curve in the direction sought with a large enough effect; inconclusive = small, poorly fitted or top-dose-only effect, or another doubt; inactive = no such curve, though single readings can be large; an effect the other way counts as inactive or inconclusive.
Columns and labels:
[1] = biological target: Protein phosphatase 1D (Homo sapiens) (UniProt O15297); assay: RapidFire Mass Spectrometry qHTS Assay for Modulators of WT P53-Induced Phosphatase 1 (WIP1) (AID 1347424);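 also: amount of dephosphorylated VEPPL-S-QETFS peptide product formed by WIP1; series mostly up to about 63 µM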
How it was run: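 10 nM WIP1 + cpd, 1 h RT; + 2 uM VEPPL-pS-QETFS, 5 min RT; stop 0.5% formic acid; labelled product standard 1 uM; RapidFire MS. Buffer 50 mM Tris pH 7.5, 30 mM MgCl2, 1 mM TCEP.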

[2] = biological target: Protein phosphatase 1D (Homo sapiens) (UniProt O15297); assay: Rhodamine-PBP qHTS Assay for Modulators of WT P53-Induced Phosphatase 1 (WIP1) (AID 1347425)
How it was run: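 The read-out is the change in Rhodamine-PBP fluorescence (f1 - f0, ex 525/em 598 nm) as Pi is released, read each minute for 11 min. Final reaction: 5 nM WIP1, 10 uM phosphopeptide VEPPL-pS-QETFS, 10 uM Rh-PBP, 50 mM Tris-HCl pH 7.5, 30 mM MgCl2. Compound was preincubated with enzyme for 1 hour at room temperature.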

[3] = Primary qHTS for inhibitors of La Crosse Virus (LACV) - induced cell death in SH-SY5Y cells (AID 1508616);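 also: top concentration of the series differs between compounds; higher means more rescue of cells from virus-induced death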
How it was run: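 Readout was luminescence from ATPLite 1step added after a 6-day LACV infection (0.01 MOI) of SH-SY5Y cells that had received pin-transferred compound 24 hr after seeding.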

[4] = biological target: Calcium and integrin-binding protein 1 (Homo sapiens) (UniProt Q99828); assay: Primary qHTS for Identification of Calcium Integrin Binding Protein 1 (CIB1) Competitor (AID 1508620);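 also: GST tagged CIB1 binding a fluorescein labelled alphaIIb integrin peptide tracer; top concentration of the series differs between compounds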
How it was run: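 CIB1-GST (1 uM final) and compound incubated 15 min at room temperature before adding FITC-alphaIIb peptide tracer (100 nM final). Competition for binding read by fluorescence polarization (ex 480, em 540) after another 15 min at room temperature.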

[5] = A High-Content qHTS Against Drug Library for the Identification of Small Molecules that Inhibit DYT1 Early Onset Primary Dystonia-Associated Cell Pathology (AID 1645839; calls by dose curve; also: series mostly up to about 46 µM)
How it was run: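 In this high-content image screen, delE TorsinA mislocalization in inducible Flp-In 293 cells is scored as %pathology, with cell count serving as the counterscreen. Compound exposure lasts 48 h under tetracycline induction in reduced-serum medium.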

[6] = biological target: Cytochrome P450 2D6 (Homo sapiens) (UniProt P10635); assay: Cytochrome P450 family 2 subfamily D member 6 (CYP2D6) small molecule antagonists: luciferase biochemical (cell-free) qHTS assay (AID 1645840; active = well fitted curve in the direction sought with a large enough effect in the repeat runs; an effect the other way counts as inactive or inconclusive; also: nearly all actives have a fitted effect of over 55% in size; also: potency is read from the fitted curve at half-maximal effect; as to activity change, negative = inhibition: series mostly up to about 57 µM)
How it was run: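 P450-Glo luminescent screen: recombinant CYP2D6 enzyme–proluciferin substrate mix preincubated with compound 10 min at room temperature, then NADPH regeneration added for 1 h at room temperature. Detection reagent added for 20 min; luciferin light read as relative luminescence units.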

[7] = biological target: Cytochrome P450 2C9 (Homo sapiens) (UniProt P11712); assay: Cytochrome P450 family 2 subfamily C member 9 (CYP2C9) small molecule antagonists: luciferase biochemical (cell-free) qHTS assay (AID 1645842; active = well fitted curve in the direction sought with a large enough effect in the repeat runs; an effect the other way counts as inactive or inconclusive; also: nearly all actives have a fitted effect of over 55% in size; also: potency is read from the fitted curve at half-maximal effect; as to activity change, negative = inhibition: series mostly up to about 57 µM)
How it was run: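 Luminescence, after 20 min with luciferin detection reagent, reflected CYP2C9 turnover during a 1 h NADPH-driven reaction at 37C. Enzyme-substrate mix contained 0.4% bovine serum albumin and was preincubated with compound 10 min at room temperature.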

[8] = Primary qHTS for inhibitors of nuclear receptor binding SET domain protein 2 (NSD2) in an isogenic RCH-ACV NSD2 p.E1099K mutant (9B) (AID 1645876); also: nearly all actives have a fitted effect of over 70% in size; also: potency is read from the fitted curve at half-maximal effect
[9] = Primary qHTS for inhibitors of nuclear receptor binding SET domain protein 2 (NSD2) in an RCH-ACV wild type WT cells (2C) (AID 1645877); also: nearly all actives have a fitted effect of over 70% in size; also: potency is read from the fitted curve at half-maximal effect
[10] = Counterscreen qHTS for small molecule stabilizers of the endoplasmic reticulum resident proteome: GLuc-NoTag assay (AID 1508627);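 also: SH-SY5Y cells given compound then 100 nM thapsigargin to empty ER calcium; series mostly up to about 76 µM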
How it was run: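 Luminescence of Gaussia luciferase secreted into the medium (coelenterazine, 0.07x final, unlysed cells) was the read-out. Human SH-SY5Y neuroblastoma cells constitutively secreting untagged GLuc received compound for 19 h, then 100 nM thapsigargin for 4 h.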

[11] = Confirmatory qHTS for small molecule stabilizers of the endoplasmic reticulum resident proteome: Secreted ER Calcium Modulated Protein (SERCaMP) assay (AID 1508628);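 also: SH-SY5Y cells given compound 16 h then thapsigargin 100 nM for 4 h; series mostly up to about 76 µM; nearly all actives have a fitted effect of over 40% in size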
How it was run: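 We seeded SH-SY5Y-GLuc-SERCaMP cells, added compounds (three concentrations in the primary run, eleven up to 76.6 uM in confirmation), incubated 16 h, depleted ER calcium with thapsigargin, and read luciferase 4 h later.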

[12] = Primary qHTS for small molecule stabilizers of the endoplasmic reticulum resident proteome: Secreted ER Calcium Modulated Protein (SERCaMP) assay (AID 1508630)
How it was run: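 GLuc-SERCaMP-expressing SH-SY5Y cells, pretreated 16 h with compound, are challenged with thapsigargin to empty ER calcium stores; after 4 h, coelenterazine is added directly to the medium and luminescence is imaged.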

[13] = biological target: Cytochrome P450 3A4 (Homo sapiens) (UniProt P08684); assay: Cytochrome P450 family 3 subfamily A member 4 (CYP3A4) small molecule antagonists: luciferase qHTS assay (AID 1645841; active = well fitted curve in the direction sought with a large enough effect in the repeat runs; an effect the other way counts as inactive or inconclusive; also: nearly all actives have a fitted effect of over 45% in size)
How it was run: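 Luminescent CYP3A4 activity readout: compounds plus enzyme-substrate mix 10 min at room temperature, reaction started with NADPH regenerating system for 1 h, stopped with detection reagent, read after 20 min. Ketoconazole served as control.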

Chain of Protein phosphatase 1D (Homo sapiens) (O15297 whole entry, looked up): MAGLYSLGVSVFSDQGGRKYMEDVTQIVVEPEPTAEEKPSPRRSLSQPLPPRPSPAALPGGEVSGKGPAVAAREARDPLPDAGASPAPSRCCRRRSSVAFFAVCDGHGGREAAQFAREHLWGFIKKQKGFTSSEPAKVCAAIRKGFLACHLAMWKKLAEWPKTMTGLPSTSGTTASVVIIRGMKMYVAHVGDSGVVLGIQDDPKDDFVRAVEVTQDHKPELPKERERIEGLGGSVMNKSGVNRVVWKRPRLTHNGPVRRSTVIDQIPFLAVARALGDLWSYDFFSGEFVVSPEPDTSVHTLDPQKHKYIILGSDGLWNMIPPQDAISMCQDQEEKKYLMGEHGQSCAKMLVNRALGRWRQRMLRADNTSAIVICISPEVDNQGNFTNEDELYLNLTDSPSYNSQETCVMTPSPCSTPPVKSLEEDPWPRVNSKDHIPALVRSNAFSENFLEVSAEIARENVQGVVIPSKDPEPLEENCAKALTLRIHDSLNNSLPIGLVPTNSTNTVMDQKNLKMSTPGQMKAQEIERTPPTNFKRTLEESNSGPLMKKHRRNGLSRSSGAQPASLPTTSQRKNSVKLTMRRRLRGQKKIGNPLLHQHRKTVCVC
Chain of Cytochrome P450 2C9 (Homo sapiens) (P11712 whole entry, looked up): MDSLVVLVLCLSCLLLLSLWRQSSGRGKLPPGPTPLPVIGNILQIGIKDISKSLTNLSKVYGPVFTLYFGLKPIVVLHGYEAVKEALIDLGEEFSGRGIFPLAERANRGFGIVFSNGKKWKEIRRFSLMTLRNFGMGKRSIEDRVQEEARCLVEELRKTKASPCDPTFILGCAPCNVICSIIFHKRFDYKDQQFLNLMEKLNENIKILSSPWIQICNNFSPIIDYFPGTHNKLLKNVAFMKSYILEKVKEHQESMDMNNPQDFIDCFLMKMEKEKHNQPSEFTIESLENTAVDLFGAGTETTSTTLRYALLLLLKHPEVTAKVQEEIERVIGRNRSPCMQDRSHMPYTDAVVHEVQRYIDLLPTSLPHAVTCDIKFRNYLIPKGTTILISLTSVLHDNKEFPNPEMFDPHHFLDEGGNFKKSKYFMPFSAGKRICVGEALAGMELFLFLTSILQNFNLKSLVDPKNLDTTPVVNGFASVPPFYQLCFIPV
Chain of Cytochrome P450 2D6 (Homo sapiens) (P10635 whole entry, looked up): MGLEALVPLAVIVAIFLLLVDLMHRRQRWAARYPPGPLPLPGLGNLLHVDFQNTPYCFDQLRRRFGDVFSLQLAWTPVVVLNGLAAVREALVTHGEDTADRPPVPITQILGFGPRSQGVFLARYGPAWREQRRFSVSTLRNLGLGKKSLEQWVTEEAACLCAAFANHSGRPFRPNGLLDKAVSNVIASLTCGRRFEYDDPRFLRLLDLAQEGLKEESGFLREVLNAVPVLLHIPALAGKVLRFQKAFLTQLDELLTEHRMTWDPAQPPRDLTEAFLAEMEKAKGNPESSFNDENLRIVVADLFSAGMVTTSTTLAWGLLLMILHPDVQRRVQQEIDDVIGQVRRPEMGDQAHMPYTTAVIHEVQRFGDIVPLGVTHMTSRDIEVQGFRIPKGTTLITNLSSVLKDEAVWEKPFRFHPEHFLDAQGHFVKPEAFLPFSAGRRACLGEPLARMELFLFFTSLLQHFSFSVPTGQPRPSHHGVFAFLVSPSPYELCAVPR
Chain of Calcium and integrin-binding protein 1 (Homo sapiens) (Q99828 whole entry, looked up): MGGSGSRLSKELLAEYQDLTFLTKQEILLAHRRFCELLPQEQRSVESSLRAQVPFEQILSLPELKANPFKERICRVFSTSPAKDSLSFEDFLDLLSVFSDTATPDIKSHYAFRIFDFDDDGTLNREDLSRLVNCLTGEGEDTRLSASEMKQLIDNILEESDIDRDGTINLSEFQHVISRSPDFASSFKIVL
Chain of Cytochrome P450 3A4 (Homo sapiens) (P08684 whole entry, looked up): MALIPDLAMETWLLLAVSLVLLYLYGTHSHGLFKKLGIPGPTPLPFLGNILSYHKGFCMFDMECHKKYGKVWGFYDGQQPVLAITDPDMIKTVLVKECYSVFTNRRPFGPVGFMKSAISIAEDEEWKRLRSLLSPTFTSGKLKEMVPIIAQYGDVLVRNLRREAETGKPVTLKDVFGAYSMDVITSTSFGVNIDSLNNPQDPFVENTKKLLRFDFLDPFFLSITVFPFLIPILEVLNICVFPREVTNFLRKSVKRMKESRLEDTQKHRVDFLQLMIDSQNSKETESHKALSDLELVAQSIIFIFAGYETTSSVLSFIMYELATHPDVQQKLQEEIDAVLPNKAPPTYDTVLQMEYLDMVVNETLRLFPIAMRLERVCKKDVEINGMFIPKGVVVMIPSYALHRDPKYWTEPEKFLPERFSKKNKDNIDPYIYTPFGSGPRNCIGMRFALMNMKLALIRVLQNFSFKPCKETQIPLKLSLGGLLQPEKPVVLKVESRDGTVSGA

SMILES	Potency [1]	outcome [2]	outcome [3]	Potency [4]	Potency [5]	Potency [6]	Potency [7]	Potency [8]	Potency [9]	Potency [10]	Potency [11]	activity change, negative = inhibition [12]	Potency [13]	Potency [12]
Nc1ccc(C(=O)NCC(=O)O)cc1	inactive	inactive	inactive	inactive	inactive	inactive	inactive	inactive	inactive					
CCCCCCCCCCCCCCC[C@H](O)[C@@H](N)CO	inactive	inactive	inactive			9.77 µM (active)	inactive	4.73 µM (active)	5.96 µM (active)	inactive	inactive	-27.1% [at 3.88 µM]		
O=C(Nc1ccccc1)OCC(CN1CCCCC1)OC(=O)Nc1ccccc1 (stereo not drawn)	inactive	inactive	inactive	inactive		0.155 µM (active)	13.8 µM (active)							
CC(=O)Nc1ccc(OC(=O)c2ccccc2OC(C)=O)cc1	inactive	inactive	inactive	inactive	inactive		inactive	inactive	inactive					
CCCCCCCCCCCCOCCOCCOCCOCCOCCOCCOCCOCCOCCO	inactive	inactive	inactive	inactive			21.9 µM (active)		11.9 µM (active)					
CN1CCN(C2=Nc3ccccc3Sc3ccc(Cl)cc32)CC1	inactive	inactive	inactive	inactive	inactive		inactive							
CCCc1ncc(C[n+]2ccccc2C)c(N)n1	inactive	inactive	inactive	inactive	inactive	inactive	inactive							
Cc1cccc(C)c1NC(=O)c1ccccc1C(=O)O	inactive	inactive	inactive	inactive	inactive	inactive	inactive	inactive	inactive					
NC1CCN(c2nc3c(cc2F)c(=O)c(C(=O)O)cn3-c2ccc(F)cc2F)C1 (stereo not drawn)	inactive	inactive	inactive	inactive	inactive		inactive							
CC(O)Cn1cnc2c1c(=O)n(C)c(=O)n2C (stereo not drawn)	inactive	inactive	inactive	inactive	inactive			inactive	inactive					
O=C(NC1CCN(CCc2c[nH]c3ccccc23)CC1)c1ccccc1	inactive	inactive	inactive	inactive		1.23 µM (active)	inactive							
O=C(O)P(=O)(O)O	inactive	inactive	inactive	inactive	inactive	inactive	inactive							
CC(=O)Nc1ccc(CC(=O)O)cc1	inactive	inactive	inactive	inactive	inactive	inactive	inactive	inactive	inactive					
FC(F)(F)C(F)(F)C(F)(F)C(F)(F)C(F)(F)C(F)(F)C(F)(F)C(F)(F)Br	inactive	inactive	inactive	inactive	inactive		inactive	inactive	inactive					
CCCCc1cc2ccccc2c(OCCN(C)C)n1	inactive	inactive	inactive	inactive		2.19 µM (active)	inactive		18.8 µM (active)					
O=C(O)Cc1csc(-c2ccc(Cl)cc2)n1	inactive	inactive	inactive	inactive	inactive	inactive	inactive	inactive	inactive					
O=C(O)c1ccc(S(=O)(=O)N(Cl)Cl)cc1	inactive	inactive	inactive	inactive	inactive	inactive	inactive	inactive	inactive					
Cc1cc(C)cc(OCC2CNC(=O)O2)c1 (stereo not drawn)	inactive	inactive	inactive	inactive	inactive	inactive	inactive	inactive	inactive					
CCOc1ccccc1C(N)=O	inactive	inactive	inactive	inactive	inactive	inactive	inactive	18.8 µM (active)						
C=C[C@H]1CN2CC[C@H]1C[C@@H]2[C@@H](O)c1ccnc2ccc(OC)cc12	inactive	inactive	inactive		inactive		inactive		inactive	inactive				
N[C@H](C(=O)O)[C@@H](O)c1ccc(O)c(O)c1	inactive	inactive	inactive	inactive	inactive		inactive	inactive						
CC1(C)OC[C@@H]2O[C@@]3(C(=O)O)OC(C)(C)O[C@H]3[C@@H]2O1	inactive	inactive	inactive	inactive	inactive	inactive	inactive						inactive	
NC(=O)C1(N2CCCCC2)CCN(CCCC(=O)c2ccc(F)cc2)CC1	inactive	inactive	inactive		inactive	4.36 µM (active)	inactive	inactive	inactive				inactive	inactive
